Assay outcomes as filed in PubChem BioAssay.
TEAD-YAP inh = TEAD-YAP interaction inhibition | HEK-TIYL cells, TEAD-Gal4/YAP UAS-luciferase luminescence | inhibition, % at 9.12 µM | 640,000 tested, 1.4% active | AID 1259422; in the data active = inhibition above about 32%;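 note: 0% = median of test compound wells and 100% = reference inhibitor wells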
GPR151 activ = activates the human receptor GPR151 | PathHunter beta-arrestin GPR151 cells, luminescence | Q8TDV0 | activation, % at 11.2 µM | 650,000 tested, 1% active; in the data active = activation above about 4.9%;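 note: 0% = median of compound wells and 100% = cells with positive control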
Target sequence (Q8TDV0 whole entry, looked up): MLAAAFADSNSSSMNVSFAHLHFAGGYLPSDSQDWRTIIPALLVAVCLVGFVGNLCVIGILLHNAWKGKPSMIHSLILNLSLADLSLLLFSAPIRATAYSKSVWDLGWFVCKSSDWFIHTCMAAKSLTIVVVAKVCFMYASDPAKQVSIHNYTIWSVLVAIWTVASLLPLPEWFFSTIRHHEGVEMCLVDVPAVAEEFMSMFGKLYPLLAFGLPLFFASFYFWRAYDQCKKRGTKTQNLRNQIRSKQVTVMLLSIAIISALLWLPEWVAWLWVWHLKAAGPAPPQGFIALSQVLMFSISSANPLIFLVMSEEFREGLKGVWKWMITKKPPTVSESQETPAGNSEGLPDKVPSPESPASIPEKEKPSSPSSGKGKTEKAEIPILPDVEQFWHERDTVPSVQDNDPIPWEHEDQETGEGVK
FBW7 act = human FBW7 E3 ligase activation, primary screen; normalized activity (activation), % at 26.1 µM; AlphaScreen FBW7–phospho-cyclin E peptide binding, activator screen; 650,000 tested, 0.13% active; AID 1259310; Q969H0; in the data active = normalized activity above about 1.9%;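 note: purified mutant Fbw7 with reduced substrate affinity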
MITF inh = human MITF inhibition, primary screen. O75030. AlphaScreen MITF homodimerization, bead proximity signal. inhibition, % at 2.6 µM. 650,000 tested, 0.91% active; in the data active = inhibition above about 50%;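 note: 0% = vehicle wells with protein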
MITF inh conf = confirmation of human MITF inhibitors | AID 1259372 | AlphaScreen MITF homodimerization, biotin/His-MITF beads | inhibition, % at 2.6 µM | 4,700 tested, 16% active | shares compounds with MITF inh;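 active = inhibition above a cutoff derived from the DMSO control wells, cut at about 28% in these data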;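 note: 0% = MITF dimer wells with DMSO only; inhibitors lower the bead chemiluminescence by keeping MITF from dimerizing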
AlphaScreen DR = AlphaScreen optical interference, dose response counter-screen; AlphaScreen optical interference counterscreen, cell-free; IC50, µM; 480 tested, 6% active; shares compounds with MITF inh; call rule not given here
AS interf ctr = AlphaScreen optical interference, counter-screen; AID 1259376; shares compounds with MITF inh; 4,700 tested, 7.6% active; inhibition, % at 2.6 µM; LysRS AlphaScreen counterscreen, signal interference, triplicate;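 active = inhibition above a cutoff derived from the DMSO control wells, cut at about 30% in these data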
An asterisk follows results filed as active; nt = not tested or not shown. The list is not random: actives were taken first. Their share in the collection is about 3.4%.

SMILES	TEAD-YAP inh	GPR151 activ	FBW7 act	MITF inh	MITF inh conf	AS interf ctr	others
CCOC(=O)C1=C(CSc2nc(C)c(C)c(C)c2C#N)OC(N)=C(C#N)C1c1cccs1 (configuration not stated)	-2	-1	0	-6	nt	nt
Cc1ccc(NC(=O)CN(c2ccc(I)cc2)S(C)(=O)=O)cc1	-64	-2	0	-19	nt	nt
CC(C)(C)c1ccc(SCCc2ccccn2)cc1	-54	-1	0	63*	2	7
Cn1c(=O)cc(C(=O)Nc2cc(C(F)(F)F)cc(C(F)(F)F)c2)[nH]c1=O	0	-2	0	-6	nt	nt
Cc1ccc(OCCCCN2CCCC2)c([N+](=O)[O-])c1	4	0	0	83*	-8	-2
O=C(O)c1cccc(N2C(=O)CC(Nc3ccc(N4CCOCC4)cc3)C2=O)c1 (configuration not stated)	-5	-2	0	70*	69*	4	AlphaScreen DR=>6.6
Brc1ccc(CN2CCN(Cc3cccnc3)CC2)cc1	-4	4	0	84*	1	9
O=C(NCCN1CCOCC1)c1cccc(CN(C(=O)c2nc3ccc(-c4cn[nH]c4)cc3s2)C2CC2)c1	15	1	2	66*	73*	6	AlphaScreen DR=>6.5
c1ccc(CNc2nc(NC3CCN(Cc4ccccc4)CC3)nc3c2ncn3C2CCCCC2)cc1	-9	-1	0	27	nt	nt
COc1ccc(CN2CCN(Cc3ccco3)CC2)cc1	-21	-1	0	71*	9	9
NC(=O)c1c(N)c(C(N)=S)n2c1CCC2	4	-1	0	23	nt	nt
CCCn1c(-c2ccc(OC)cc2)nc2c(c(=O)c3ccccc3n2C)c1=O	-11	0	0	90*	-7	-4
CCN(CC)CCN1CCN(c2ccnc3c(-c4ccco4)cnn23)CC1	-15	2	-2	55*	8	13
CCOC(=O)c1c(C)n(C)c2c1cc(OC(=O)c1ccc(Br)cc1)c1ccccc12	-2	-2	0	7	nt	nt
N#C/C(=C/c1cccc([N+](=O)[O-])c1)C(=O)Nc1ccc(O)cc1	-8	-1	1	1	nt	nt
O=C(NNC(=O)C1COc2ccccc2O1)c1n[nH]c(=O)c2ccccc12 (configuration not stated)	-2	0	0	4	nt	nt
Cn1nccc1-c1ccc2cnc(Nc3ccc(-n4cnc(N5CCOCC5)n4)cc3)nc2c1	-17	0	0	1	nt	nt
CS(=O)(=O)N1CCN(CC(=O)c2ccco2)CC1	5	2	0	57*	14	12
Cc1cc(C(=O)N/N=C/c2c(O)ccc3cc([N+](=O)[O-])ccc23)n[nH]1	0	-1	0	2	nt	nt
COc1ccccc1C1CN(CCNC(=O)c2csnn2)Cc2ccccc2O1 (configuration not stated)	5	0	0	16	nt	nt
COc1ccc(NC(=O)c2cc3cc(OC)ccc3oc2=Nc2ccc(C(=O)O)cc2)c(OC)c1	-9	0	0	10	nt	nt
CCN1CCN(CCOc2ccc(Br)cc2C)CC1	-4	-1	0	57*	17	9
COc1ccc(C(=O)N2CCN(Cc3ccc(C(F)(F)F)cc3)CC2)cc1OC	49*	0	0	51*	7	12
COc1cccc(C(=O)N2CCC(N3CC(C)CC(C)C3)CC2)c1 (configuration not stated)	1	1	0	61*	1	3
Cc1ccc2cc(C#N)c(N3CCCN(C(=O)c4ccco4)CC3)nc2c1C	4	-1	0	4	nt	nt
SMILES	TEAD-YAP inh	GPR151 activ	FBW7 act	MITF inh	MITF inh conf	AS interf ctr	others
CCN1CCN(CCOCCOc2ccccc2)CC1	12	-1	0	54*	4	11
COc1cc(C2/C(=C(/O)c3ccc(Cl)cc3)C(=O)C(=O)N2CCO)ccc1O (configuration not stated)	9	-1	1	12	nt	nt
CCOC(=O)CN(C)C1CCC(=O)N(Cc2ccccc2Cl)CC1 (configuration not stated)	1	-2	0	18	nt	nt
O=C(CNCCCN1CCOCC1)Nc1ccccc1N1CCOCC1	-2	0	0	84*	-8	-7
CSc1ccc(CN2CCN(CCO)CC2)cc1	-10	-1	0	80*	-2	0
CN(C)/C=C/C=C/C=C/C(=O)c1ccc(C(=O)/C=C/C=C/C=C/N(C)C)cc1	4	-1	0	84*	68*	10
O=C(Nc1ccc(O)c(-c2nc3ccccc3s2)c1)c1cccc(Oc2ccccc2)c1	0	1	0	61*	3	1
FC(F)(F)c1ccc(-c2cnnc(N3CCSCC3)n2)cc1	-1	2	0	-5	nt	nt
C#CC(O)(c1ccccc1)c1ccncc1 (configuration not stated)	0	0	0	-3	nt	nt
CC(c1ccc(F)cc1)n1cc(C(=O)NCCCc2nc3ccccc3[nH]2)nn1 (configuration not stated)	12	0	0	3	nt	nt
COc1ccc(NC(=O)NC2(C(=O)NCc3ccncc3)CCCCC2)cc1	6	1	0	-14	nt	nt
CCNC(=O)C1Cc2ccccc2N1S(=O)(=O)c1ccc2ccccc2c1 (configuration not stated)	2	0	0	18	nt	nt
O=C(NCCc1ccc(O)cc1)c1csc(Nc2ccc(-n3ccnc3)cc2)n1	31	-2	0	25	nt	nt
O=C(CN1CCCCC1)NC(c1ccccc1)c1ccccc1	-6	-1	0	53*	13	7
Fc1ccccc1N1CCN(C2CCN(Cc3cccnc3)CC2)CC1	5	-1	0	82*	9	7
Cc1ccc(C2(c3ccccc3)NC(=O)NC2=O)cc1C (configuration not stated)	-7	-1	0	-10	nt	nt
Cc1ccc(NC(=O)c2cc3c(n(-c4ccc(C)cc4)c2=O)CCCC3=O)cc1	-17	-1	0	0	nt	nt
CC1(C)CC(=O)C2=C(C1)NC(=O)CC2c1ccc(F)cc1 (configuration not stated)	-4	1	0	2	nt	nt
COCCCNCCCOc1ccc(C(C)(C)c2ccccc2)cc1	5	0	0	76*	2	5
COc1ccc(C(=O)N2CCN(CCNC(=O)C(=O)Nc3ccccc3)CC2)cc1	-10	-1	0	-15	nt	nt
O=C(Nc1cc(NC(=O)c2ccccc2)c(C(=O)O)cc1C(=O)O)c1ccccc1	-17	-1	0	-7	nt	nt
CN(C)c1ccc(/C=C2\N=C(c3ccccc3F)N(c3ccc(Br)cc3)C2=O)cc1	-5	-1	0	0	nt	nt
CN(C(=O)Cc1ccc(NC2=NC3CS(=O)(=O)CC3S2)cc1)C1CCCCC1 (configuration not stated)	-8	4	-1	58*	56*	42*
c1cncc(CN2CCN(Cc3ccc4ccccc4c3)CC2)c1	14	0	0	81*	10	12
